# Many of the other results were omitted from the sample, so the strongest signals are more common in it than they were.
# Legend:
# Assay in all cases: glycan array binding signal (z-score within array); higher = stronger binding
# Gal3S6S(b1-4)GlcNAc = conditions: glycan notation: IUPAC condensed, linker removed
# In short: (§1)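 Arrays were curated from the Consortium for Functional Glycomics database, 3228 in total, and kept only where the protein sequence was available. Binding is expressed as a within-array Z-score. This score was averaged across arrays of the same protein sequence at different concentrations or buffers and across linkers, and negative values can be read as non-binding.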
# Gal3S6S(b1-4)GlcNAc6S = conditions: glycan notation: IUPAC condensed, linker removed
# In short: as §1
# Gal4S6S(b1-4)GlcNAc = conditions: glycan notation: IUPAC condensed, linker removed
# In short: as §1
# Gal6S(b1-4)GlcNAc = conditions: glycan notation: IUPAC condensed, linker removed
# In short: as §1
# [1] = tested on: Gal3S(b1-4)[Fuc(a1-3)]Glc; conditions: glycan notation: IUPAC condensed, linker removed
# In short: as §1
# [2] = tested on: Gal3S(b1-4)[Fuc(a1-3)]Glc6S; conditions: glycan notation: IUPAC condensed, linker removed
# In short: as §1
# [3] = tested on: Gal3S(b1-4)[Fuc(a1-3)]GlcNAc6S; conditions: glycan notation: IUPAC condensed, linker removed
# In short: as §1
# [4] = tested on: Gal3S(b1-4)[Fuc(a1-3)]GlcNAc; conditions: glycan notation: IUPAC condensed, linker removed; mutation: R125K
# In short: as §1
# Gal3S(b1-4)Glc = conditions: glycan notation: IUPAC condensed, linker removed
# In short: as §1
# Gal6S(b1-3)GlcNAc = conditions: glycan notation: IUPAC condensed, linker removed
# In short: as §1
# Sequence of Aggrecan (Rattus norvegicus), NP_071526 (chain, as listed by the source): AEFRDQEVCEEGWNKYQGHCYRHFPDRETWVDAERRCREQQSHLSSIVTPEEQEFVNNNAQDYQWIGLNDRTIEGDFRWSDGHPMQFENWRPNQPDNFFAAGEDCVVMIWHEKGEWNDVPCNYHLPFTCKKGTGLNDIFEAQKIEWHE
# Sequence of PILRa (Mus musculus), Q2YSF3 (Q2YSF3 entry or part of it): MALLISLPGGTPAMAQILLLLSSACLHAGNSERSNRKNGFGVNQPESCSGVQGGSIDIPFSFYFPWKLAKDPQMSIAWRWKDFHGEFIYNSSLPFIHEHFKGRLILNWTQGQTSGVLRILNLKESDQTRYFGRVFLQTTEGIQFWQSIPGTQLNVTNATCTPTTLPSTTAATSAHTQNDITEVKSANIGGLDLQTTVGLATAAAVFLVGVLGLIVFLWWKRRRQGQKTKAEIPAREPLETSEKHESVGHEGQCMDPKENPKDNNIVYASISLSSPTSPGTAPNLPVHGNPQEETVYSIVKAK
# Sequence of 6RG (Lolium perenne), B9U140 (B9U140 entry or part of it): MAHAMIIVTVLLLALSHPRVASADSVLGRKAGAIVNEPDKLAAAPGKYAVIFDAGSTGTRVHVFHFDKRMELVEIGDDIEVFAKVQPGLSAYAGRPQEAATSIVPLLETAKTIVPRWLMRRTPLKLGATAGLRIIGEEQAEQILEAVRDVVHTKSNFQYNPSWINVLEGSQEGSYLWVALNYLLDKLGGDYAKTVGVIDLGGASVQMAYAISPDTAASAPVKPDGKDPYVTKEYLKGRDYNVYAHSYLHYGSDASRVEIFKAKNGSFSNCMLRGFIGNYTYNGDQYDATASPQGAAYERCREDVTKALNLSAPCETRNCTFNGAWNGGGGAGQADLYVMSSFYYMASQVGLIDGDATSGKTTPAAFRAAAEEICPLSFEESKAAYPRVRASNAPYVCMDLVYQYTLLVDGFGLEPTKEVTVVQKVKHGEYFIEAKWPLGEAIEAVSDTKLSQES
# Sequence of wLAT-1A (Homo sapiens), Q01650 (Q01650 whole entry): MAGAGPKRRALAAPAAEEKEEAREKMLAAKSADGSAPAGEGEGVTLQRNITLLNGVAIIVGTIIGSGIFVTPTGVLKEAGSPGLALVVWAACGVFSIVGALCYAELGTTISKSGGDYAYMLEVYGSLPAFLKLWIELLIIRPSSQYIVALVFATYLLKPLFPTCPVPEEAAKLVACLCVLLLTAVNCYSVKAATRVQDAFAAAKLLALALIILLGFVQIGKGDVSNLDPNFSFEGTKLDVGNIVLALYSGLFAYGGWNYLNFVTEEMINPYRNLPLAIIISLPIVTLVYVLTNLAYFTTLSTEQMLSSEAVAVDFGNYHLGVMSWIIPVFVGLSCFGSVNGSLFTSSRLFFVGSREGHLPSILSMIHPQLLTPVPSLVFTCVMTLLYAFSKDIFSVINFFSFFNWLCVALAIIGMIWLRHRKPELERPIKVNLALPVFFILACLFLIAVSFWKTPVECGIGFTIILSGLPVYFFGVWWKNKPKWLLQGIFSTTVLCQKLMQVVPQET
# Sequence of PILRb (Mus musculus), Q2YSF2 (Q2YSF2 entry or part of it): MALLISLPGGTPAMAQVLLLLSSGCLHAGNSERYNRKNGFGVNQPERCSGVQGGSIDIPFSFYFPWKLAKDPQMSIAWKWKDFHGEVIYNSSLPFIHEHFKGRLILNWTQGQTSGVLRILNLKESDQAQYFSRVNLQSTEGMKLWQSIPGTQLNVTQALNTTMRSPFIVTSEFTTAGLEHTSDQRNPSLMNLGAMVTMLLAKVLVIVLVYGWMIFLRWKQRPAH
# Sequence of SRLC (Mus musculus), Q8VIF6 (Q8VIF6 other isoform, or with tags, fused parts or gaps): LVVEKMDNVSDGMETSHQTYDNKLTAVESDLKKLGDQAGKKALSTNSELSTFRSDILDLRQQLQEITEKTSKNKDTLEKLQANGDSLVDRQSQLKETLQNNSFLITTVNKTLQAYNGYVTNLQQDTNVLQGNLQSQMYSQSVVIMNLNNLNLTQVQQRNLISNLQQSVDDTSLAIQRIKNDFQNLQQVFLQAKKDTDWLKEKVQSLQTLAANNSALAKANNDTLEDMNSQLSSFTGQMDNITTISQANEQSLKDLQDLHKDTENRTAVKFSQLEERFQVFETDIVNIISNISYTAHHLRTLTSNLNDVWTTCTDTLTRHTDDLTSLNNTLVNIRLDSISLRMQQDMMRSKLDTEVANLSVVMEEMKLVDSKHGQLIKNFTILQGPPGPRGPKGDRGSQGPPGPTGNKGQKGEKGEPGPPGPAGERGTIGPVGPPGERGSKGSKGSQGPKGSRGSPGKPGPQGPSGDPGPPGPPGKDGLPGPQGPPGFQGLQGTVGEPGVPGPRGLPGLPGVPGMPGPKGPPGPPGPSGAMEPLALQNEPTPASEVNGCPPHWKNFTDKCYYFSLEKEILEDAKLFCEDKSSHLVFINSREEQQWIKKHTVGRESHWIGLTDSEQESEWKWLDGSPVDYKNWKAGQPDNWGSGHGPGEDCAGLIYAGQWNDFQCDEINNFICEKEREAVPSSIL
# Sequence of Regenerating Gene IV (Homo sapiens), Q9BYZ8 (Q9BYZ8 whole entry, looked up): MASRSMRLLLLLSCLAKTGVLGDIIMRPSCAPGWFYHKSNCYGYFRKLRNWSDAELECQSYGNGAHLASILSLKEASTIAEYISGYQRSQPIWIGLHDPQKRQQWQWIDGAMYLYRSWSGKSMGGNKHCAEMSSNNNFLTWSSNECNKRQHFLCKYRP
# Sequence of CHI3L1 (Homo sapiens), P36222 (P36222 whole entry): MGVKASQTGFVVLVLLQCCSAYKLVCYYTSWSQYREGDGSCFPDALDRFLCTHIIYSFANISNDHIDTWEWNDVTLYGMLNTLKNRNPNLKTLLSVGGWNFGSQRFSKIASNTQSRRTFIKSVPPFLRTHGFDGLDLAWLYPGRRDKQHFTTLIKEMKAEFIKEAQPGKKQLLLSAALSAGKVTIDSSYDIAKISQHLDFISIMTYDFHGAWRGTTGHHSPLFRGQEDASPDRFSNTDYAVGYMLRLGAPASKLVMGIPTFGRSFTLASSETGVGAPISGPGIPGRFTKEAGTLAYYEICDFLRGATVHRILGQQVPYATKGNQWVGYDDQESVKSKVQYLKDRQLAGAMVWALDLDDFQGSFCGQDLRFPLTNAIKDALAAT
# Sequence of C3b (Homo sapiens), P01024 (P01024 23-667): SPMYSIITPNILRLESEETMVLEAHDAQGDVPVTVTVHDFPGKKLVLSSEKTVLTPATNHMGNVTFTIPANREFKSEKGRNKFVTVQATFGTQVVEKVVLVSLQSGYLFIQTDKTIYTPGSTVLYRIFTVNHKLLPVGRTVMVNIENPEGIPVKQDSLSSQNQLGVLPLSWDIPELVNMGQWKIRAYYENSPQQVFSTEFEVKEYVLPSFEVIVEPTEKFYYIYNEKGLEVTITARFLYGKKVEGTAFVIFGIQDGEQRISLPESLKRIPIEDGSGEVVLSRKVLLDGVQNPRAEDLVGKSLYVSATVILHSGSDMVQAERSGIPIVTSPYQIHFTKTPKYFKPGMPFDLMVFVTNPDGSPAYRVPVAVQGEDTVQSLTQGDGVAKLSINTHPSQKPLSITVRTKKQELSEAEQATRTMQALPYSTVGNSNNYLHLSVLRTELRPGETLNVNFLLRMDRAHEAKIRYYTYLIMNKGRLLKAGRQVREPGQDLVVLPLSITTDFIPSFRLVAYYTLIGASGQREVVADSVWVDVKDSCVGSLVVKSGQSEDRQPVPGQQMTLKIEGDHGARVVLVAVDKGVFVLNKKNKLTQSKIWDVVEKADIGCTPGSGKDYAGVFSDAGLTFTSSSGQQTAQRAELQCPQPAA
# Sequence of CHT (Homo sapiens) (chain, as listed by the source): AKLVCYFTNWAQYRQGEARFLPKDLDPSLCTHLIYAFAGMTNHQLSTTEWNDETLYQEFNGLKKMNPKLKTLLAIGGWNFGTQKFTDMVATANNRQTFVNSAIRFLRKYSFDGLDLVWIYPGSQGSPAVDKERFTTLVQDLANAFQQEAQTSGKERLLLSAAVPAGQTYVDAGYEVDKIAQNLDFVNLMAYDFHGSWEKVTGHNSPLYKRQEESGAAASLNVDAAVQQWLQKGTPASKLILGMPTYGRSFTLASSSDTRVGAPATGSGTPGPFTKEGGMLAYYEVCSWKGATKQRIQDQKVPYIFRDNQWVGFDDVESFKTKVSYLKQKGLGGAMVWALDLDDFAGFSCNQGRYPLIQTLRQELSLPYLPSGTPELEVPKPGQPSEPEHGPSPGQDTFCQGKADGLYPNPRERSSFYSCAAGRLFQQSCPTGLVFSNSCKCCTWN
substance,measurement,setting,value
CHT (Homo sapiens),glycan array binding signal (z-score),"Gal3S6S(b1-4)GlcNAc; mutation: D138V, E140I",-0.059
"SRLC (Mus musculus), Q8VIF6",glycan array binding signal (z-score),Gal3S6S(b1-4)GlcNAc6S,0.13
"Aggrecan (Rattus norvegicus), NP_071526",glycan array binding signal (z-score),Gal3S6S(b1-4)GlcNAc,-0.034
same,glycan array binding signal (z-score),Gal4S6S(b1-4)GlcNAc,-0.024
same,glycan array binding signal (z-score),Gal6S(b1-4)GlcNAc,0.061
"PILRb (Mus musculus), Q2YSF2",glycan array binding signal (z-score),[1],0.773
"Siglec-8 (Homo sapiens), Q9NYZ4",glycan array binding signal (z-score),[2],0.077
same,glycan array binding signal (z-score),[3],-0.171
same,glycan array binding signal (z-score),[4],0.148
"C3b (Homo sapiens), P01024",glycan array binding signal (z-score),Gal3S6S(b1-4)GlcNAc,-0.743
"Regenerating Gene IV (Homo sapiens), Q9BYZ8",glycan array binding signal (z-score),Gal3S6S(b1-4)GlcNAc,0.332
"PILRa (Mus musculus), Q2YSF3",glycan array binding signal (z-score),Gal3S(b1-4)Glc,0.049
same,glycan array binding signal (z-score),Gal6S(b1-3)GlcNAc,1.62
MpAFP RI GFP (Marinomonas primoryensis),glycan array binding signal (z-score),Gal3S(b1-4)Glc,0.469
"CHI3L1 (Homo sapiens), P36222",glycan array binding signal (z-score),[1],0.014
"6RG (Lolium perenne), B9U140",glycan array binding signal (z-score),Gal3S6S(b1-4)GlcNAc6S,2.09
same,glycan array binding signal (z-score),Gal4S6S(b1-4)GlcNAc,1.06
"wLAT-1A (Homo sapiens), Q01650",glycan array binding signal (z-score),Gal6S(b1-4)GlcNAc,3.6

# From the supplement of paper PMC8728848
